Experimental findings from PubChem BioAssay (Tox21) are described below.

A short description of assay [1]: qHTS RealTime-Glo MT Cell Viability Assay in HEK293 cells - 0 hour (AID 1224880). Further: top concentration of the series differs between compounds; nearly all actives have a fitted effect of over 45% in size. An outline of the steps:
(§1)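 Tox21 screen in HEK293 using RealTime-Glo MT chemistry, with cells and reagent co-dispensed. Luminescence proportional to viable cell number was captured at intervals during 40 h compound exposure at 37 C.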
In general terms: In qHTS, concentration-response curves come from the screen itself.

Assay [2] can be described thus: A CellTox Green Cytotoxicity Assay to monitor cytotoxicity in HEK293 cells - 32 hour (AID 1224881). Further: nearly all actives have a fitted effect of over 40% in size. Further: potency means the concentration at half of the fitted maximal effect. An outline of the steps:
(§2)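 Seeding of HEK293 cells together with cytotoxicity dye preceded a 5 h incubation at 37 C/5% CO2. Test compounds in DMSO were then added and fluorescence monitored across 40 h.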

Assay [3] is described as follows: A CellTox Green Cytotoxicity Assay to monitor cytotoxicity in HepG2 cells - 0 hour (AID 1224882). Further: nearly all actives have a fitted effect of over 35% in size. Further: potency means the concentration at half of the fitted maximal effect. An outline of the steps:
(§3)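 Nonlytic assay: viable cells exclude the dye, so fluorescence scales with cell death. HepG2 at 600 cells/well, compounds added after 5 h, signal read across 40 h.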

Assay [4] in a line: A CellTox Green Cytotoxicity Assay to monitor cytotoxicity in HepG2 cells - 32 hour (AID 1224883). Further: nearly all actives have a fitted effect of over 50% in size. Further: potency means the concentration at half of the fitted maximal effect. An outline of the steps:
as §3

Assay [5] can be described thus: A CellTox Green Cytotoxicity Assay to monitor cytotoxicity in HEK293 cells - 8 hour (AID 1224884). Further: nearly all actives have a fitted effect of over 35% in size. Further: potency means the concentration at half of the fitted maximal effect. The gist of the method: as §2
Assay [6] can be described thus: qHTS RealTime-Glo MT Cell Viability Assay in HepG2 cells - 16 hour (AID 1224885). Further: nearly all actives have a fitted effect of over 50% in size. The gist of the method: (§4)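 Tox21 10K library screened in qHTS format on HepG2 cells carrying RealTime-Glo reagents. Compounds were added after a 5 h preincubation, and the luminescent signal from continuous culture was measured repeatedly during 40 h treatment.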
Assay [7] in a line: qHTS RealTime-Glo MT Cell Viability Assay in HEK293 cells - 8 hour (AID 1224887). Further: nearly all actives have a fitted effect of over 50% in size. Further: potency means the concentration at half of the fitted maximal effect. On activity change, negative = cytotoxicity: top concentration of the series differs between compounds. The gist of the method:
as §1

Assay [8] in a line: A CellTox Green Cytotoxicity Assay to monitor cytotoxicity in HEK293 cells - 16 hour (AID 1224888). Further: nearly all actives have a fitted effect of over 35% in size. Further: potency means the concentration at half of the fitted maximal effect. The gist of the method: as §2
A short description of assay [9]: qHTS RealTime-Glo MT Cell Viability Assay in HepG2 cells - 0 hour (AID 1224889). Further: nearly all actives have a fitted effect of over 50% in size. The gist of the method:
as §4

Assay [10] in a line: A CellTox Green Cytotoxicity Assay to monitor cytotoxicity in HepG2 cells - 8 hour (AID 1224890). Further: nearly all actives have a fitted effect of over 45% in size. Further: potency means the concentration at half of the fitted maximal effect. An outline of the steps: as §3
The nature of assay [11]: qHTS assay to identify small molecule antagonists of the estrogen receptor alpha (ER-alpha) signaling pathway using the BG1 cell line in the presence of 0.1 nM 17-beta-estradiol - cell viability counter screen (AID 1259241). Further: nearly all actives have a fitted effect of over 40% in size. The gist of the method:
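Cytotoxicity counter-screen: live-cell protease activity measured by fluorescence (30 min reagent step) in the same wells. Cells were VM7Luc4E2 with endogenous ER-alpha and ERE-driven luciferase, treated 22 hr at 37C alongside 0.1 nM 17beta-estradiol final.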

Assay [12] can be described thus: qHTS assay to identify small molecule antagonists of the androgen receptor (AR) signaling pathway using the MDA cell line in the presence of 0.5 nM R1881 - cell viability counter screen (AID 1259242). Further: nearly all actives have a fitted effect of over 45% in size. An outline of the steps:
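R1881 at 0.5 nM final stimulated MDA-kb2 cells during 16 hr compound treatment at 37C. Cytotoxicity read: CellTiter-Fluor fluorescence after 30 min.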

Assay [13] in a line: qHTS assay to identify small molecule HDAC inhibitors (AID 1259364). Further: potency means the concentration at half of the fitted maximal effect.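 Further: wild-type HCT-116 cells with endogenous class I/II HDAC activity; nearly all actives have a fitted effect of over 45% in size.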 On activity change, negative = inhibition: top concentration of the series differs between compounds. The gist of the method:
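Relative class I and II HDAC activity is taken from the luminogenic signal in HCT-116 cells, with compound exposure 2 hr and reagent development 30 min at room temperature.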

Assay [14] can be described thus: qHTS assay to identify small molecule HDAC inhibitors - cell viability counter screen (AID 1259365). An outline of the steps:
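CellTiter-Glo luminescence (30 min, room temperature) reported viability after a 2 h compound exposure at 37 C. Cells: wild-type HCT-116, 1,500 per well, seeded the night before.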

Assay [15] in a line: qHTS assay to identify small molecule antagonists of the sonic hedgehog signaling (Shh) pathway - cell viability counter screen (AID 1259367). Further: nearly all actives have a fitted effect of over 55% in size. The gist of the method: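 Cells: 3T3 Gli1-Luc, 2,000/well, 4 hr pre-incubation. Compounds in DMSO, then conditioned medium. Incubation 24 hr, 37C, 5% CO2. CellTiter-Fluor at 23 hr, 1 hr, fluorescence.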
Assay [16] is described as follows: qHTS assay to identify small molecule phospholipidosis (PLD) inducers (AID 1259344; active means well fitted curve in the direction sought with a large enough effect; an effect the other way counts as inactive or inconclusive). An outline of the steps:
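Phospholipidosis is scored by imaging LipidTOX-stained pits in HepG2 cells exposed to compound for 24 h at 37 C; pit counts and integrated intensities per well and per cell serve as outputs.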

A short description of assay [17]: qHTS assay to identify small molecule agonists of the sonic hedgehog signaling (Shh) pathway - cell viability counter screen (AID 1259366). Further: nearly all actives have a fitted effect of over 50% in size. An outline of the steps: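 Cytotoxicity counter screen: CellTiter-Fluor reagent added after 23 h compound exposure, then 1 h at 37C and fluorescence read. Cells were 3T3 Gli1-Luc, seeded 2,000 per well and dosed 4 h post-plating.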

Assay [18] addresses Estrogen receptor (Homo sapiens) (UniProt P03372). Briefly: qHTS assay to identify small molecule antagonists of the estrogen receptor alpha (ER-alpha) signaling pathway using the BG1 cell line in the presence of 0.1 nM 17-beta-estradiol (AID 1259244). Further: nearly all actives have a fitted effect of over 50% in size. Further: potency means the concentration at half of the fitted maximal effect. The gist of the method: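 VM7Luc4E2; 4xERE-luciferase; 0.1 nM E2 final; 22 h co-incubation, 37C; ONE-Glo luminescence after 30 min at room temperature.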

Unmarked numbers belong to inactive results. Results filed as inconclusive are left out. Activity calls are given as the source filed them. Unless noted, the call rests on the fitted dose curve; in most records, active means well fitted curve in the direction sought with a large enough effect in the repeat runs; inconclusive means weak or mixed curves; inactive means no such curve, though single readings can be large; an effect the other way counts as inactive or inconclusive.
On the % scale 0 is the no-effect control and ±100 the full control effect.

Chain of Estrogen receptor (Homo sapiens) (P03372 whole entry, looked up): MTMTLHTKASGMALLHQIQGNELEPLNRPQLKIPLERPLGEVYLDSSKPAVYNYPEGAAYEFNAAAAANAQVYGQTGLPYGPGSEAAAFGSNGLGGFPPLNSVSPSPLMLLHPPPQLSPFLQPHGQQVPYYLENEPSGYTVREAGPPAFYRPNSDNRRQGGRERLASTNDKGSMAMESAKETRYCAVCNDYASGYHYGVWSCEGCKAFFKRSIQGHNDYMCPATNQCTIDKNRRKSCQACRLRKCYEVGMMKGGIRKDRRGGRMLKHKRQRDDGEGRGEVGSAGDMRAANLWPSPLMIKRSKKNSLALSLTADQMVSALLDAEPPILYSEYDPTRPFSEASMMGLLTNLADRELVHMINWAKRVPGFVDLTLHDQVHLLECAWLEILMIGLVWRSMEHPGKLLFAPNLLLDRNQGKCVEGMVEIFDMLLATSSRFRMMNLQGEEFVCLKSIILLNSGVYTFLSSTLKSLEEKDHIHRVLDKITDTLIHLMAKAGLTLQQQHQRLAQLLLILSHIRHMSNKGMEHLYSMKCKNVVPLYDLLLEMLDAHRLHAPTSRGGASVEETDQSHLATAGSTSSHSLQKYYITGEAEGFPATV

As to `CCCCCCCCCC(C)C=O` (stereo not given), the Potency result in assay [1], in assay [7], in [9], in [11], in [12] and in [13] was “inactive” each time. Further, the Potency entry in [15] was “inactive”. Further, the Potency in assay [2] was 21.9 µM (active); in assay [3], 24.5 µM (active); in [4] it was 21.9 µM (active); in assay [5] it was 24.5 µM (active); in assay [8], 21.9 µM (active); in assay [10] it was 24.5 µM (active). The call in [6] and in assay [14] was inactive.
Regarding `COc1ccc(CN(CCN(C)C)c2ncccn2)cc1`, the Potency result in assay [1], in [2], in assay [3], in assay [4], in [5] and in assay [7] was “inactive” each time. For the same compound, the Potency result in [9], in assay [10], in assay [11], in assay [12], in assay [16] and in [13] was “inactive” each time. The Potency result in [17] and in assay [15] was “inactive” in each case. Also, the result in assay [6] and in assay [14] was inactive.
Take `COc1cc(CNC(=O)CCCC/C=C/C(C)C)ccc1O`: the Potency entry in [1], in assay [2], in [3], in [4], in [5] and in assay [8] was “inactive” each time. Moreover, the Potency result in assay [9], in [10], in assay [12], in assay [16], in assay [13] and in [17] was “inactive” each time. Also, in assay [15], the Potency result is “inactive”. The compound was called inactive in [6] and in assay [14]. Also, the Potency in assay [7] is 2.39 µM (active); in assay [18] it was 59.5 µM (active).
As for `Clc1ccccc1-c1nc(-c2ccncc2)no1`, the Potency result in assay [1], in assay [2], in assay [3], in [4], in [5] and in assay [7] was “inactive” each time. The Potency result in [8], in assay [9], in assay [10], in assay [11], in [12] and in assay [16] was “inactive” throughout. Further, the Potency result in assay [17] and in assay [15] was “inactive” throughout. Further, the call in assay [6] and in assay [14] was inactive. Further, in [13], the Potency is 2.66 µM (active).
For the compound `Cc1cc(C)n(CO)n1`, the Potency result in assay [1], in [2], in assay [3], in assay [4], in [5] and in assay [7] was “inactive” each time. In addition, the Potency entry in [8], in assay [9], in assay [10], in assay [11], in assay [12] and in assay [18] was “inactive” in each case. Moreover, the Potency result in [13], in [17] and in [15] was “inactive” each time. The compound was classed as inactive in [6] and in assay [14].
`O=C1C=CCCC1`: the Potency entry in [1], in assay [2], in assay [3], in [4], in assay [5] and in assay [7] was “inactive” throughout. Further, the Potency entry in assay [8], in assay [10], in assay [11], in [12], in [18] and in [13] was “inactive” throughout. Moreover, the Potency entry in assay [17] was “inactive”. For the same compound, the outcome in assay [6] and in [14] was inactive.
On to `CCCCCCCCCCCCCCCCCCCl`, for which the activity change, negative = cytotoxicity is 8.32% [at 6.97 µM] in [1]; 0.0634% [at 6.97 µM] in assay [7]; 4.46% [at 6.97 µM] in assay [9]; 5.01% [at 8.39 µM] in [11]; 1.46% [at 8.39 µM] in [14]. In addition, the cytotoxicity increase is 3.09% [at 6.97 µM] in assay [2], -12.9% [at 6.97 µM] in assay [4], 13.7% [at 6.97 µM] in [5] and 0.0897% [at 6.97 µM] in assay [10]. Besides, the cytotoxicity in [3] is 0.682% [at 6.97 µM]. Besides, in assay [6], the activity change, negative = cytotoxic was -0.256% [at 6.97 µM]. Further, in [8], the activity change was 11.7% [at 6.97 µM, active compounds read high]. Also, the results for the viability change, negative = cytotoxic in [12], in [17] and in assay [15] were 5.37% [at 8.39 µM], 3.36% [at 8.39 µM] and 0.635% [at 8.39 µM], respectively. In addition, the activity change, negative = inhibition was -0.369% [at 8.39 µM] in assay [18] and 2.06% [at 8.39 µM] in assay [13].
For `CC1(C)C(=O)NC(=O)N1CO`, the Potency entry in assay [1], in assay [2], in assay [3], in [4], in assay [5] and in assay [7] was “inactive” each time. For the same compound, the Potency result in assay [8], in assay [10], in assay [11], in assay [12], in assay [18] and in assay [13] was “inactive” each time. In addition, the Potency result in assay [17] and in assay [15] was “inactive” throughout. Also, the compound was classed as inactive in assay [6] and in assay [14].
